NOMO-1 viab: NOMO-1 AML cell viability reduction, primary screen, STK33 inhibitor project, CellTiter-Glo luminescence. NOMO-1 AML viability, 72 h. inhibition, % (concentration not given with the values). 37,000 tested, 7.5% active. AID 2330, 2010; in the data active = inhibition above about 80%; inconclusive = no clear call, values can overlap the other calls
MITF inhib: inhibitors of MITF, primary screen, MITF inhibitor project, cell-based, luminescence. TRPM1 promoter luciferase, 24 h. inhibition, % (test concentration not listed). 37,000 tested, 0.28% active. AID 2240, 2010; in the data active = inhibition above about 85%; inconclusive = no clear call, values can overlap the other calls; inactive = below about 68%;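 note: human melanocyte line stably carrying TRPM1 promoter luciferase reporter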
Hedgehog inh: Hedgehog pathway signaling inhibitors, primary screen, luminescence, Shh-LIGHT2 cells, Gli-luciferase. Shh-LIGHT2 Gli-luciferase reporter, 30 h. 22,000 tested, 2.1% active. inhibition, % (no concentration beside the values);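 active = mean inhibition across valid replicates above about 65%, limit read from the data; inconclusive = mean under the limit, yet half or more replicates past it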;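 note: pathway switched on by Shh-conditioned medium diluted 1 in 25 in low serum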
Starred values were filed as active, the others as inactive. Only some compounds are listed: those with a hit (about 8.1% of all), similar ones and a draw of the others.

Results for COc1ccccc1C1CCN(S(=O)(=O)c2ccccc2Br)CC1 ?
NOMO-1 viab: -4; MITF inhib: -25

Results for C[C@H]1CN([C@@H](C)CO)C(=O)c2cc(NC(=O)Nc3cccc4ccccc34)ccc2O[C@@H]1CN(C)Cc1ccc(Cl)c(Cl)c1 ?
NOMO-1 viab: 109*; MITF inhib: 25; Hedgehog inh: 0

Results for Cn1c(=O)c2c(nc(NCCN)n2Cc2ccc(Cl)cc2)n(C)c1=O ?
NOMO-1 viab: 17; MITF inhib: -7

Results for O=C(CCCN1C(=O)c2cccc3cccc(c23)C1=O)Nc1ccccc1Br ?
NOMO-1 viab: 32; MITF inhib: -6

Results for CC(C)NS(=O)(=O)c1ccc(OCC(=O)O)cc1 ?
NOMO-1 viab: -5; MITF inhib: -5

How did CNCCNS(=O)(=O)c1cccc2cnccc12 do in these assays?
NOMO-1 viab: 14; MITF inhib: -29; Hedgehog inh: -23

Results for O=c1cc(-c2ccc(O)cc2)oc2c(C3OC(CO)C(O)C(O)C3O)c(O)c(C3OCC(O)C(O)C3O)c(O)c12 (centres undefined) ?
Hedgehog inh: -36

What do the screens show for `COc1ccc(/C=C/C(=O)NCc2ccccc2)cc1`?
NOMO-1 viab: -3; MITF inhib: -46

Results for COc1c(C(=O)O)ccc2c1CCC(C)(C)O2 ?
NOMO-1 viab: 2; MITF inhib: 2; Hedgehog inh: -15

Results for COc1ccc(NC(=O)Nc2ccc3c(c2)C(=O)N([C@@H](C)CO)C[C@H](C)[C@H](CN(C)Cc2ccncc2)O3)cc1 ?
NOMO-1 viab: 103*; MITF inhib: 5

What do the screens show for `C[C@H]1CN([C@@H](C)CO)C(=O)Cc2cc(NC(=O)Nc3ccccc3)ccc2O[C@@H]1CN(C)S(=O)(=O)c1ccc(F)cc1`?
NOMO-1 viab: 1; MITF inhib: 3

Results for COc1ccc(NC(=O)N(C)C[C@H]2Oc3c(NC(=O)c4ccc(-c5nccs5)cc4)cccc3C(=O)N([C@H](C)CO)C[C@@H]2C)cc1 ?
NOMO-1 viab: 0; MITF inhib: -3; Hedgehog inh: -38

What do the screens show for `C[C@H]1CN([C@@H](C)CO)C(=O)Cc2cc(NC(=O)NC3CCCCC3)ccc2O[C@@H]1CN(C)Cc1ccc(Cl)c(Cl)c1`?
NOMO-1 viab: 105*; MITF inhib: 3; Hedgehog inh: inconclusive

Results for C[C@H]1CN([C@@H](C)CO)C(=O)Cc2cc(NC(=O)Nc3ccc(F)cc3)ccc2O[C@@H]1CN(C)Cc1ccc(C(F)(F)F)cc1 ?
NOMO-1 viab: 117*; MITF inhib: 14; Hedgehog inh: -13

Results for Cc1ccc(S(=O)(=O)Nc2ccc3c(c2)C(=O)N([C@@H](C)CO)C[C@H](C)[C@@H](CN(C)Cc2ccc(-c4ccccc4)cc2)O3)cc1 ?
NOMO-1 viab: 59; MITF inhib: 3

What do the screens show for `C[C@H](CO)N1C[C@H](C)[C@H](CN(C)S(=O)(=O)c2ccccc2)Oc2ccc(NC(=O)Nc3ccc(C(F)(F)F)cc3)cc2CC1=O`?
NOMO-1 viab: 128*; MITF inhib: 30; Hedgehog inh: -12

How did C[C@@H]1CN([C@H](C)CO)C(=O)c2cccc(NC(=O)CCCCCC(=O)Nc3ccccc3N)c2O[C@@H]1CN(C)C do in these assays?
NOMO-1 viab: 29; MITF inhib: -28

How did CN(C)S(=O)(=O)c1ccc2c(c1)/C(=C/c1cc3c([nH]1)CCCC3)C(=O)N2 do in these assays?
NOMO-1 viab: 73; MITF inhib: -61; Hedgehog inh: -17

What do the screens show for `c1cnc2c(OCc3nc4ccccc4[nH]3)cccc2c1`?
NOMO-1 viab: 19; MITF inhib: 16

How did Cc1noc(C)c1S(=O)(=O)Nc1ccc2c(c1)C(=O)N([C@H](C)CO)C[C@H](C)[C@@H](CN(C)C(=O)Nc1ccc(C(F)(F)F)cc1)OCCCC[C@@H](C)O2 do in these assays?
NOMO-1 viab: 115*; MITF inhib: 25; Hedgehog inh: 11

What do the screens show for `COc1ccc(C2C3=C(CC(C)(C)CC3=O)Nc3ccccc3N2C(C)=O)cc1COc1ccc(F)cc1` (centres undefined)?
NOMO-1 viab: 9; MITF inhib: -20

How did Cc1c(C)c(C)c(CSC2CC(=O)N(c3ccccc3)C2=O)c(C)c1C (centres undefined) do in these assays?
NOMO-1 viab: 5; MITF inhib: -11; Hedgehog inh: 1

How did COc1ccc(S(=O)(=O)Nc2ccc3c(c2)C(=O)N([C@@H](C)CO)C[C@@H](C)[C@@H](CN(C)Cc2ccc(Oc4ccccc4)cc2)O3)cc1 do in these assays?
NOMO-1 viab: 113*; MITF inhib: 60

Results for CC(C)NC(=O)Nc1ccc2c(c1)C(=O)N([C@@H](C)CO)C[C@H](C)[C@H](CN(C)Cc1ccc(-c3ccccc3)cc1)O2 ?
NOMO-1 viab: 9; MITF inhib: 13; Hedgehog inh: 5

Results for Cc1ccc(S(=O)(=O)N(C)C[C@@H]2Oc3ccc(NC(=O)NC(C)C)cc3CC(=O)N([C@@H](C)CO)C[C@@H]2C)cc1 ?
NOMO-1 viab: 98*; MITF inhib: 10; Hedgehog inh: 13

How did C[C@@H]1CN([C@@H](C)CO)C(=O)c2cc(NC(=O)Cc3cn(C)c4ccccc34)ccc2O[C@H]1CN(C)Cc1ccc(C(=O)Nc2ccccc2N)cc1 do in these assays?
NOMO-1 viab: 51; MITF inhib: 19

Results for CC1=CC(C)(C)N(Cc2ccccc2)c2ccccc21 ?
NOMO-1 viab: 59; MITF inhib: 1; Hedgehog inh: 44

Results for O=S(=O)(NCC(O)Cn1c2ccc(Cl)cc2c2cc(Cl)ccc21)c1ccccc1 (centres undefined) ?
NOMO-1 viab: 113*; MITF inhib: 5

How did COc1ccc(OC)c(NC(=O)C(C)N(c2ccc(C)c(C)c2)S(C)(=O)=O)c1 (centres undefined) do in these assays?
NOMO-1 viab: 36; MITF inhib: -5

What do the screens show for `O=c1[nH]c2ccccc2n1CCCSc1nnc2c(n1)[nH]c1ccccc12`?
NOMO-1 viab: 20; MITF inhib: -5

Results for C[C@@H]1CN([C@H](C)CO)C(=O)Cc2cc(NS(=O)(=O)c3ccc(Cl)cc3)ccc2O[C@H]1CN(C)CC1CC1 ?
NOMO-1 viab: -13; MITF inhib: -4; Hedgehog inh: -19

How did CS/C(NCC1CC1)=C(/C#N)C(=O)c1ccc(Cl)cc1 do in these assays?
NOMO-1 viab: 111*; MITF inhib: 46

How did Cc1noc(C)c1S(=O)(=O)Nc1ccc2c(c1)C(=O)N([C@@H](C)CO)C[C@@H](C)[C@@H](CN(C)Cc1ccc(C(=O)Nc3ccccc3N)cc1)O2 do in these assays?
NOMO-1 viab: 108*; MITF inhib: 6

How did O=C(CSc1nc2ccccc2nc1N1CCCC1)NCCc1ccc(Cl)cc1 do in these assays?
NOMO-1 viab: 57; MITF inhib: 23; Hedgehog inh: 27

How did C[C@H]1CN([C@@H](C)CO)C(=O)c2cc(NS(=O)(=O)c3ccccc3)ccc2O[C@@H]1CN(C)Cc1ccc(C(=O)Nc2ccccc2N)cc1 do in these assays?
NOMO-1 viab: 23; MITF inhib: -2

Results for C[C@H](CO)N1C[C@H](C)[C@@H](CN(C)Cc2ccc(Oc3ccccc3)cc2)Oc2c(NC(=O)Nc3ccc(C(F)(F)F)cc3)cccc2C1=O ?
NOMO-1 viab: 97*; MITF inhib: 22; Hedgehog inh: 6

What do the screens show for `C[C@H]1CN([C@@H](C)CO)C(=O)Cc2cc(NC(=O)CCCCCC(=O)Nc3ccccc3N)ccc2O[C@@H]1CN(C)C(=O)Nc1ccc(F)cc1`?
NOMO-1 viab: 0; MITF inhib: -11

Results for C[C@H]1CN([C@@H](C)CO)C(=O)c2cccc(NC(=O)C3CC3)c2O[C@@H]1CN(C)Cc1ccc2c(c1)OCO2 ?
NOMO-1 viab: 11; MITF inhib: 0; Hedgehog inh: -16

What do the screens show for `Cc1ccc(-n2c(SCC(=O)Nc3ccccc3C)nc3nc4c(cc3c2=O)COC(C)(C)C4)cc1`?
NOMO-1 viab: 28; MITF inhib: -8

Results for C[C@H](CO)N1C[C@H](C)[C@H](CN(C)C(=O)Nc2ccc3c(c2)OCO3)Oc2ccc(NC(=O)Cc3ccccc3)cc2CC1=O ?
NOMO-1 viab: -5; MITF inhib: 8
